Bioassay records (PubChem BioAssay)
Most compounds without a hit are left out; they make up all but 3.9% or so of the library.
MazF activator: MazEF (E. coli) toxin RNase activation; P0AE70; FAM/BHQ RNA-DNA oligo cleavage fluorescence, 5 h; activation, % at 20 µM; 0.32% of 350,000 active; in the data active means activation above about 50%
BoNT A protease: inhibitors of Botulinum neurotoxin A light chain protease | 0.17% of 360,000 active | AID 588499 | multiplex microsphere protease substrate cleavage, flow cytometry | inhibition, % at 10 µM; further: plate controls were buffer without enzyme for full effect and enzyme alone for no effect
Anthrax LF inh2: blocks Bacillus anthracis lethal factor protease. P15917. multiplex microsphere protease cleavage assay, LF. inhibition, % at 10 µM. 0.12% of 360,000 active. AID 588501; further: plate controls were buffer without enzyme for full effect and enzyme alone for no effect
BoNT-F LC inh: BoNT F light chain protease inhibition. 0.22% of 360,000 active. inhibition, % at 10 µM. Multiplex microsphere protease cleavage assay, flow cytometry; in the data active means inhibition above about 35%, passing the limit was not always enough; inconclusive means no clear call, values can overlap the other calls; further: plate controls were buffer without enzyme for full effect and enzyme alone for no effect
Bead autofluor: flagged as autofluorescent in microsphere protease counterscreen; compound autofluorescence counterscreen, microsphere flow cytometry; active compounds read high; fluorescence intensity (test concentration not listed); 3.1% of 360,000 active; AID 624483; in the data active means fluorescence intensity above about 16000; inconclusive means no clear call, values can overlap the other calls
BH1578 lux ind: quorum light induction in luxS cqsA deficient V. cholerae. AID 588436. V. cholerae BH1578 lux reporter, luminescence, 6 h. activation, % at 18.7 µM. 0.16% of 350,000 active; in the data active means activation mostly above about 9.7%, no sharp cut-off; inconclusive means no clear call, values can overlap the other calls; inactive means mostly below about 3.7%
Starred values were filed as active, the others as inactive; i = inactive; u = inconclusive; x = no result given; + = active, no number. Unless noted, no stated cut-off is given here; in the data, active means inhibition above about 30%; inconclusive means no clear call, values can overlap the other calls; inactive means below that.

SMILES	MazF activator	BoNT A protease	Anthrax LF inh2	BoNT-F LC inh	Bead autofluor	BH1578 lux ind
Cc1ccccc1CSc1nnc(-c2cccs2)n1Cc1ccco1	1	0	-7	1	4830	0
COc1cccc(/C=N/n2c(N)nc3ccccc32)c1OC	0	0	-4	-2	12296	-1
CCOc1c(Cl)cc(C(=O)NCCN2CCCCC2)cc1Cl	6	4	2	4	22799*	1
CCOC(=O)c1ccc(N2CN=C3SCC(=O)N3C2)cc1	-7	u	0	-3	23262*	-1
Cc1ccc(Oc2cnc3ccccc3n2)cc1	-7	u	-4	-2	20600*	-4
CCOc1cccc(C2C(C(=O)c3ccc(C)o3)=C(O)C(=O)N2c2nccs2)c1 (centres undefined)	+	1	3	17	4688	i
O=C1c2ccccc2C(c2nnnn2Cc2ccccc2)N1Cc1cccs1 (centres undefined)	x	0	4	3	4146	x
O=C(/C=C/c1c(F)cccc1Cl)N1CCc2ccccc2C1	4	0	5	0	3195	0
CCOc1ccc2c(c1)c1nc3ccccc3nc1n2C	98*	9	20	27	2921	-6
CCOC(=O)C1=C(O)/C(=C/c2cn(CC(=O)NCC3CCCO3)c3ccccc23)SC1=Nc1ccc(C)cc1 (centres undefined)	+	3	4	23	2940	3
COc1ccc(C(=O)NN2CCCCC2)cc1OC	1	u	2	2	22220*	1
Cc1cccc(NC(=O)Cn2cccc2)c1	4	-2	-2	-2	20306*	0
CCNC(=S)NNC(=O)c1cc(-c2cc(C)ccc2C)nc2ccccc12	3	1	-1	3	19654*	0
CC(O)(c1cccc(F)c1)c1nc(/C=C/c2ccccc2)cs1 (centres undefined)	x	0	0	4	3534	0
Cc1ccc(-c2nc(NC(=O)CSc3nnnn3-c3ccccc3)ns2)cc1	-1	0	1	u	4103	-2
CSc1nnc(-c2cccs2)n1-c1ccccc1	-16	8	1	9	20664*	0
Cc1ccc(NC(=O)C2CCCN2C(=O)OCc2ccccc2)c(O)c1 (centres undefined)	18	-2	0	-3	5583	0
O=C(OCCN1CCCCC1)c1ccc(O)cc1	2	3	1	5	21154*	-1
COc1ccc(NC(=O)Cn2cccc2)cc1Cl	5	2	-2	1	22292*	0
CC(C)n1ncc2c(C(=O)Nc3cccc(S(=O)(=O)N(C)C)c3)cc(C3CC3)nc21	5	1	-2	-4	6200	i
N/C(=N\OC(=O)Cc1cccs1)c1ccccc1	6	2	-1	1	u	0
Cc1cccn2c(=O)c3cc(C(=O)NC4CCCCC4)c(=N)n(CCN4CCOCC4)c3nc12	12	-2	2	11	3663	0
CC1(C(=O)NS(=O)(=O)c2ccc(F)cc2F)CCN1C(=O)C/C=C/c1ccccc1 (centres undefined)	x	0	-3	-2	3430	0
Cc1cc(NO)nc(-c2ccc(Br)cc2)n1	2	-3	-2	-5	24290*	0
CCOc1ccccc1C(=O)NCC(=O)N(C)CC(=O)Nc1ccc(N2CCOCC2)cc1	-2	0	-4	-2	3823	0
SMILES	MazF activator	BoNT A protease	Anthrax LF inh2	BoNT-F LC inh	Bead autofluor	BH1578 lux ind
CCCCCCNC(=O)c1cn(CC)c2cc(N3CCN(C)CC3)c(F)cc2c1=O	8	2	-6	23	3333	-1
O=C(COCC(=O)N1CCOCC1)N1CCOCC1	4	-1	0	-6	2031	0
c1ccc(N/N=C(\Cc2ncc[nH]2)c2ccccc2)cc1	14	-1	-2	-9	4410	0
CC(C)Cc1cc(C(=O)O)c2ccccc2n1	0	-9	-3	-12	18252*	1
N=c1c(C(=O)NCc2ccc3c(c2)OCO3)cc2c(=O)n3ccccc3nc2n1Cc1cccnc1	14	-1	3	-3	24844*	i
FC(F)Sc1ccc(Nc2ncnc3nc[nH]c23)cc1	3	u	-4	-4	23588*	-3
CCOc1ccccc1NC(=O)c1cccc2ccccc12	7	x	x	x	x	-1
Cc1nn2c(-c3ccc(Cl)cc3)nnc2s1	3	0	-2	-2	23339*	i
O=C(Nc1nccc(-c2cccs2)n1)c1ccccc1Cl	6	2	2	2	19543*	0
O=C(COC(=O)Cc1c[nH]c2ccccc12)Nc1cccc(Br)c1	-1	0	-5	3	3987	i
CCOC(=O)c1sc2nc(CC(=O)OC)nc(NCc3ccc(F)cc3)c2c1C	-1	-3	-3	-3	16799*	i
COc1ccccc1-c1cc(C(=O)Nc2cc(C)nn2-c2ccccc2)no1	8	3	-8	6	20928*	0
COc1cc(OC)c(OC)cc1CNC1CCCCCC1	0	4	1	2	18257*	i
Cc1ccc2cc(C#N)c(N3CCCC3)nc2c1C	-17	7	9	-15	4035	x
CCOc1cc(C(=O)Nc2cnccn2)cc(OCC)c1OCC	-1	-3	-1	-2	20443*	-3
Cc1cccc(C)c1NC(=O)C1CCCN(CCCc2ccccc2)C1 (centres undefined)	2	-1	0	-6	4935	-1
CSc1ccc(NC(=O)CC(C)=O)cc1	2	0	-2	2	22536*	2
C=CCSc1[nH]c(=O)cc(C)c1C(N)=O	5	2	-2	4	19287*	0
Cc1ccc(Cl)cc1N1CCN(c2cccc[n+]2C)CC1	-8	0	-1	-3	9033	-3
Nc1[nH]c(C(=O)c2ccccc2)c(-c2ccc(F)cc2)c1C(=O)NCc1ccccc1	x	0	3	4	6350	x
c1ccc(Cn2ncc3c(N4CCN(c5ccccc5)CC4)ncnc32)cc1	x	0	-1	-6	3614	0
C[C@H](CO)N1C[C@H](C)[C@@H](CN(C)C(=O)NC2CCCCC2)Oc2c(NC(=O)Nc3ccccc3)cccc2C1=O	-7	0	-4	-4	3998	i
Oc1ccc(-c2onc(C(F)(F)F)c2-c2cscn2)c(O)c1	11	0	2	-1	2935	i
COc1cccc2cc(C(C)=O)c(=O)oc12	-1	-1	1	-1	19894*	i
